Test results from PubChem BioAssay.
Unmarked numbers belong to inactive results. The source made the active and inactive calls. No stated cut-off is given here; in the data, active means inhibition above about 42%; inactive means the rest.

target: Nuclear receptor subfamily 5 group A member 2 (Homo sapiens) (UniProt O00482); test: NR5A2 activity suppression in reporter cells – cell-based, luminescence, confirmation (AID 651613); conditions: cell-based LRH-1 luciferase reporter, inverse agonism; at 3.6 µM; stronger effect = higher value;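 further: HEK293T cells co-transfected with LRH-1 and StAR promoter luciferase reporter; 0% = vehicle wells and 100% = parental cells lacking receptor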
Sequence (O00482 whole entry, looked up): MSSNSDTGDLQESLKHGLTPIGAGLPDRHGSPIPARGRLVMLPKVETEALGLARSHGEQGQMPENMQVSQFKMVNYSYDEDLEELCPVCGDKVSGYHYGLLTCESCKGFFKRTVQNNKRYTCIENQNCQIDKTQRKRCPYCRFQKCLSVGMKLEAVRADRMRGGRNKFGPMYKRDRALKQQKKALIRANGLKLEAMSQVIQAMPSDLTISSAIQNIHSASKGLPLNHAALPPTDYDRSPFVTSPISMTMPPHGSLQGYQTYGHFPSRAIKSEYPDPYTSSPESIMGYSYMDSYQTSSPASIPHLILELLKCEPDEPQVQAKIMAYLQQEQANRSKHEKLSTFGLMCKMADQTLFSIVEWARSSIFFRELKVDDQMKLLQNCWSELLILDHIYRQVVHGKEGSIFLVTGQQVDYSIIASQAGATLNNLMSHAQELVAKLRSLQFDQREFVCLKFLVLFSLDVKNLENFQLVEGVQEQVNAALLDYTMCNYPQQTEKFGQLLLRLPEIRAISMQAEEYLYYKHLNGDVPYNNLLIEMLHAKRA

Row | SMILES | inhibition
1 | Cc1ccccc1N=C1NC(=O)/C(=C/c2cccnc2)S1 | 39.8%
2 | Cc1cccc(NC(=O)COC(=O)c2cccs2)c1C | 52.7% (active)
3 | COc1ccc(-c2cc(NC=O)c3ncc(-c4ccc(C(C)=O)cc4)n3c2)cn1 | 66% (active)
4 | CCCC(=O)Nc1sc2c(c1C(=O)Nc1ccccn1)CCCC2 | 47.1% (active)
5 | O=C(CSc1ncnc2c1cnn2Cc1ccccc1)Nc1ccc2c(c1)OCCO2 | 61.3% (active)
6 | NS(=O)(=O)c1ccc(O)c(NC(=O)c2ccc([N+](=O)[O-])o2)c1 | 67.2% (active)
7 | Cc1nc2ccccc2n1/N=C/c1ccc([N+](=O)[O-])s1 | 68.2% (active)
8 | CCOc1ccc(NC(=O)COC(=O)c2cc([N+](=O)[O-])ccc2N2CCOCC2)cc1 | 55.9% (active)
9 | CN1CC(=O)N(CC(=O)Nc2ccc(N3CCOCC3)cc2)C1=O | 63.9% (active)
10 | COc1ccc(OCCNC(=O)C2(C)CCN2Cc2ccc3ccccc3c2)cc1 (stereo not given) | 45.2% (active)
11 | COc1ccc(-c2nnc(NC(=O)c3ccc([N+](=O)[O-])o3)o2)c(OC)c1 | 63.4% (active)
12 | Cc1cc(O)c(/C=N/Nc2cccc(Cl)c2)c(=O)o1 | 44.5% (active)
13 | CNC(=O)c1cccc(NC(=O)c2cc(-c3ccccc3)nc3c2cnn3C(C)C)c1 | 51.7% (active)
14 | CCOCC(=O)Nc1cccc(C(=O)OCC)c1 | 36.9%
15 | O=C(CSc1cc(Cl)ccc1Cl)Nc1ccc(N2CCOCC2)cc1 | 63.9% (active)
16 | CCOc1ccc(CCNC(=O)COC(=O)c2nc3nc(C)cc(C)n3n2)cc1OCC | 48.8% (active)
17 | Cc1ccccc1C(=O)O/N=C/c1c(N2CCOCC2)n(C)c2ccccc12 | 84.3% (active)
18 | NC(=S)N/N=C/c1ccc([N+](=O)[O-])cc1 | 42.7% (active)
19 | CC(=O)Nc1ccc(NC(=O)CSc2nnc(-c3cc4ccccc4o3)n2C)cc1 | 42.7% (active)
20 | O=C(CSC1=NCCS1)N1CCN(c2ccc(Cl)cc2)CC1 | 56.3% (active)

Row | SMILES | inhibition
21 | COC(=O)c1ccc(NC(=O)CN2CCN(c3ccc(Cl)cc3)CC2)cc1 | 52.3% (active)
22 | CCOC(=O)c1ccc(Nc2nc(-c3cccnc3)nc3ccccc23)cc1 | 49.6% (active)
23 | Cc1ccc(OCCC(=O)OCC(=O)Nc2ccc(N3CCOCC3)cc2)cc1 | 54.8% (active)
24 | COc1ccc2sc(-c3ccc(N(C)C)cc3)c(C#CCCO)c2c1 | 21.3%
25 | COc1ccccc1NC(=O)CN1CCN(CC(=O)Nc2ccc3c(c2)OCO3)CC1 | 54.4% (active)
26 | COc1ccc(CCNC(=O)CSc2nn3c(=O)c(C)nnc3s2)cc1OC | 57.5% (active)
27 | O=C(Nc1ccc(NC(=O)c2ccc([N+](=O)[O-])o2)cc1Cl)c1ccco1 | 59.8% (active)
28 | O=C(NCc1cccnc1)c1cccn2c(=O)c3sccc3nc12 | 34.3%
29 | O=C(COC(=O)c1ccc(Br)o1)Nc1ccc2c(c1)OCCO2 | 59.4% (active)
30 | COc1ccc(C2=NS(=O)(=O)N(C)C(C(=O)N3CCc4ccccc4C3)=C2)cc1OC | 43% (active)
31 | Cc1ccc(NC(=O)COC(=O)C(NS(=O)(=O)c2ccc(Cl)cc2)C(C)O)cc1C (stereo not given) | 61.8% (active)
32 | COc1ccc(NC(=O)/C(Cl)=C(/Cl)S(=O)Cc2ccc(Cl)cc2)cn1 (stereo not given) | 91.7% (active)
33 | Cc1cc(OCC(=O)NCc2cccnc2)c2c(C)c(C)c(=O)oc2c1 | 61.8% (active)
34 | O=C(NC1CCC(CC2CCC(NC(=O)C(Cl)Cl)CC2)CC1)C(Cl)Cl (stereo not given) | 58.2% (active)
35 | Cc1ccc(NC(=O)[C@H](Cc2c[nH]c3ccccc23)NC(=O)[C@@H]2Cc3ccccc3CN2)c(C)c1 | 3.94%
36 | Cc1cccnc1NC(=O)c1ccc([N+](=O)[O-])o1 | 52.7% (active)
37 | COc1ccc(Nc2nc(NCCN3CCOCC3)nc(Nc3ccc(OC)cc3)n2)cc1 | 42.9% (active)
38 | OCC1OC(n2cnc3c(/C=C(\O)c4ccccc4)ncnc32)C(O)C1O (stereo not given) | -13.9%
39 | COc1ccccc1-c1cc(NC(C)=O)c2ncc(-c3ccc(S(C)(=O)=O)cc3)n2c1 | 49.3% (active)
40 | N#Cc1cc([N+](=O)[O-])ccc1NC(=O)COC(=O)C1CCC(=O)N1 (stereo not given) | 53.7% (active)
